Results from the supplement of paper PMC10849652.
Targets with a hit are over-represented here; the source holds about 8,800 in all. About 0.5% of all pairs of compound and target were hits. Values without a mark were called inactive.

Tests used:
Experiment in all cases: log2 fold change, soluble protein after heating vs DMSO (PISA); higher = thermal stabilisation; K562 lysate, 10 uM; active = over 0.2 and 3.5 SD of the protein, either way, in both replicates (recomputed)
alvocidib = compound: CN1CC[C@H](c2c(O)cc(O)c3c(=O)cc(-c4ccccc4Cl)oc23)[C@H](O)C1 [alvocidib]
In short: (§1)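 Soluble protein was defined as the supernatant remaining after 21,000xg for 90 min, following pooling of heated aliquots and adjustment to 0.5% NP-40 at 4°C. Before that, crude K562 extract at 1 mg/mL protein in PBS pH 7.4 with 1 mM MgCl2 was treated with 10 μM compound for 30 min and heated for 3 min across 48°C-58°C. Quantification used TMTpro 16plex LC-MS/MS with channel sums equalised, and values are log-two fold changes in thermal stability relative to solvent controls from duplicates.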

Tubastatin A = compound: CN1CCc2c(c3ccccc3n2Cc2ccc(C(=O)NO)cc2)C1 [Tubastatin A]
In short: as §1

[1] = compound: CNC(=O)C1=CC=CC=C1NC2=NC(=NC=C2Cl)NC3=C(C=C(C=C3)N4CCOCC4)OC
In short: as §1

defactinib = compound: CNC(=O)c1ccc(Nc2ncc(C(F)(F)F)c(NCc3nccnc3N(C)S(C)(=O)=O)n2)cc1 [defactinib]
In short: as §1

encorafenib = compound: COC(=O)N[C@@H](C)CNc1nccc(-c2cn(C(C)C)nc2-c2cc(Cl)cc(NS(C)(=O)=O)c2F)n1 [encorafenib]
In short: as §1

[2] = compound: COC(=O)[C@H](CCSC)NC(=O)C1=C(C=C(C=C1)NC[C@H](CS)N)C2=CC=CC=C2
In short: as §1

alisertib = compound: COc1cc(Nc2ncc3c(n2)-c2ccc(Cl)cc2C(c2c(F)cccc2OC)=NC3)ccc1C(=O)O [alisertib]
In short: as §1

[3] = compound: COc1cc2nc(-c3cc(F)ccc3O)nc(N[C@@H]3CNC[C@H]3C(C)(C)O)c2cc1OC
In short: as §1

gefitinib = compound: COc1cc2ncnc(Nc3ccc(F)c(Cl)c3)c2cc1OCCCN1CCOCC1 [gefitinib]
In short: as §1

[4] = compound: CNc1nc(-c2ccc3c(N)n[nH]c3c2)cc(N2C[C@@H](C(=O)NC3CCCCC3)CC[C@H]2C)n1
In short: as §1

UniProt Q5T011, sequence (Q5T011 whole entry, looked up): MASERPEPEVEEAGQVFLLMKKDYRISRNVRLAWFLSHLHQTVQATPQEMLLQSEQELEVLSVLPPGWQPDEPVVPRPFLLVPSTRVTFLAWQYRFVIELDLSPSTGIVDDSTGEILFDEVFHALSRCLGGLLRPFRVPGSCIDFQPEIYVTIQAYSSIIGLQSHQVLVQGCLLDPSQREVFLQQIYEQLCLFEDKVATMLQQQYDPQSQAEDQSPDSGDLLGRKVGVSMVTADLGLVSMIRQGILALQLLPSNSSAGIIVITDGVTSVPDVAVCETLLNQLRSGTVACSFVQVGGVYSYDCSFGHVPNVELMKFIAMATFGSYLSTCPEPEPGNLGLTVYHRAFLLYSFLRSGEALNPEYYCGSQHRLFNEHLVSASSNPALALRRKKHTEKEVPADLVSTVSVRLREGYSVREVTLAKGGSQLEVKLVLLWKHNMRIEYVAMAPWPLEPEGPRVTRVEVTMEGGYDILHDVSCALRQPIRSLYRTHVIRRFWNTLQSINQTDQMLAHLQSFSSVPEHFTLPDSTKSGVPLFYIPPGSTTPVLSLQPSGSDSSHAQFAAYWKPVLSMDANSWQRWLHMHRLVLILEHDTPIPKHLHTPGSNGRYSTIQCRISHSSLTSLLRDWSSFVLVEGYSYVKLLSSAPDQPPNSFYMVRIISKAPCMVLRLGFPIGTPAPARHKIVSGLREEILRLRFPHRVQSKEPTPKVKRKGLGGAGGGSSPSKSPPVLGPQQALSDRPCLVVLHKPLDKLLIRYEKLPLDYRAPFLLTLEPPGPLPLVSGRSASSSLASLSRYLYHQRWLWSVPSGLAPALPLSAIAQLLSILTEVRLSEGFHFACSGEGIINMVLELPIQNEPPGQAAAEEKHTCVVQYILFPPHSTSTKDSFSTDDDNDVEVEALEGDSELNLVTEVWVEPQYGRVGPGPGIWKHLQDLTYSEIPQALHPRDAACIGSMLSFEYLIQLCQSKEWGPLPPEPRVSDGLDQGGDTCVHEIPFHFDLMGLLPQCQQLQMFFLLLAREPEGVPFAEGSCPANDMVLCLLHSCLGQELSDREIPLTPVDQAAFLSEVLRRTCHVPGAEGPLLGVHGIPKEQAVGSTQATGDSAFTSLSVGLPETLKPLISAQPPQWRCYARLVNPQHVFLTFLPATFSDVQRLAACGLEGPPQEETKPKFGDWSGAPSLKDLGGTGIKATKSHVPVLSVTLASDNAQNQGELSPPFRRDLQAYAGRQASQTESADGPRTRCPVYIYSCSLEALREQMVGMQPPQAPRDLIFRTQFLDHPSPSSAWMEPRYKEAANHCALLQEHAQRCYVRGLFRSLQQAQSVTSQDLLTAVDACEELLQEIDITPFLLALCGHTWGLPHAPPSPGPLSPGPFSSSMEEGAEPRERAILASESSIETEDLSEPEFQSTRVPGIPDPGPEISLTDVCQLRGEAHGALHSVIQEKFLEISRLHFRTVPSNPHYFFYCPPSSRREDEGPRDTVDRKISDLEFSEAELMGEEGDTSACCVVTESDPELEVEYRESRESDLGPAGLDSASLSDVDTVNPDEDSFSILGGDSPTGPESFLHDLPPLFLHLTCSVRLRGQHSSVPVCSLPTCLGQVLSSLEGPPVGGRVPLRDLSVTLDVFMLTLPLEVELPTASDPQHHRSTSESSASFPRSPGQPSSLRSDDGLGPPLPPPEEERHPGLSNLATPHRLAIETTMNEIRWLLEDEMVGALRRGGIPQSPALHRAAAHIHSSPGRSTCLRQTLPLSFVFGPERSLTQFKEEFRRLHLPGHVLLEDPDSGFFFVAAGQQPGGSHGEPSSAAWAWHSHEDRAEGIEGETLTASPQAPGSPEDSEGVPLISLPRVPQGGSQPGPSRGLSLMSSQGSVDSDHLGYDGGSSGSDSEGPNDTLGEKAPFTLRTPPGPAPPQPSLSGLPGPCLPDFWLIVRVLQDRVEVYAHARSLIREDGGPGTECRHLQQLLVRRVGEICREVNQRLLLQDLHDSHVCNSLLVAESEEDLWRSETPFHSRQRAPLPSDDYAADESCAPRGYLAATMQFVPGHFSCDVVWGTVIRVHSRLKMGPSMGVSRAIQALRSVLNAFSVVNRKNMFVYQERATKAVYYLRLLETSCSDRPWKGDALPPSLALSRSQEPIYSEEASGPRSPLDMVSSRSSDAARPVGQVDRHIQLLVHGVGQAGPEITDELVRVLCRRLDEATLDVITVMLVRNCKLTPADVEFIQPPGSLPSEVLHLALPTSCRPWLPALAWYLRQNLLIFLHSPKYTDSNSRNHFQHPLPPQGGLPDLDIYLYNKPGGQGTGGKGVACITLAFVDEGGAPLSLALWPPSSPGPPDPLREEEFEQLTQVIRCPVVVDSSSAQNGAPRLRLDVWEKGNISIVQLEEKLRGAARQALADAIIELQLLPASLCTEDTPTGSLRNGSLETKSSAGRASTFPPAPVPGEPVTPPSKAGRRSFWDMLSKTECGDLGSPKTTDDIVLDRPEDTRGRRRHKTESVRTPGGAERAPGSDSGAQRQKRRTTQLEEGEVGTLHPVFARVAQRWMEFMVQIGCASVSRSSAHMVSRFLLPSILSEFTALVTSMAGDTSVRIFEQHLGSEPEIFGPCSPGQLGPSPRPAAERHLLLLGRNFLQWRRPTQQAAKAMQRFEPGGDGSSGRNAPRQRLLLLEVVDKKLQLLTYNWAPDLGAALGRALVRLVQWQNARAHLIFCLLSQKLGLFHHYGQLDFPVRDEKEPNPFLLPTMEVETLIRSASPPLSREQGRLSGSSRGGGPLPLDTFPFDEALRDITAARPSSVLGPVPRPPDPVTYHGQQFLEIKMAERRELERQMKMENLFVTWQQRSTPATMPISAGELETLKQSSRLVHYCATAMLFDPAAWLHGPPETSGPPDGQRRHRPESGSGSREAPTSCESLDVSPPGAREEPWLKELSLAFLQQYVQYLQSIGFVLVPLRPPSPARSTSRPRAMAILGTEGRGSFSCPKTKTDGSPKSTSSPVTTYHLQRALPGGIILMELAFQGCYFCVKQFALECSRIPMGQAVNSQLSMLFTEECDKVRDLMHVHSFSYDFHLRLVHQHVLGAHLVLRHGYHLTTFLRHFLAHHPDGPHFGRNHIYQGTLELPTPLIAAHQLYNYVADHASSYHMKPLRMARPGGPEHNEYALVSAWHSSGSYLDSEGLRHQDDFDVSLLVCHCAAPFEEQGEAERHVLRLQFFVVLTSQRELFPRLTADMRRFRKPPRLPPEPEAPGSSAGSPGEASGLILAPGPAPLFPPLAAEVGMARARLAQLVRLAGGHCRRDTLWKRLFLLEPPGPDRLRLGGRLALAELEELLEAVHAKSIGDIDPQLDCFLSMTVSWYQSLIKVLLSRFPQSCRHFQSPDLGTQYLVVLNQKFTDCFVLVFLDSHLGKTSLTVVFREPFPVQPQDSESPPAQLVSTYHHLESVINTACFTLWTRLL
UniProt Q8NDV3, sequence (Q8NDV3 whole entry, looked up): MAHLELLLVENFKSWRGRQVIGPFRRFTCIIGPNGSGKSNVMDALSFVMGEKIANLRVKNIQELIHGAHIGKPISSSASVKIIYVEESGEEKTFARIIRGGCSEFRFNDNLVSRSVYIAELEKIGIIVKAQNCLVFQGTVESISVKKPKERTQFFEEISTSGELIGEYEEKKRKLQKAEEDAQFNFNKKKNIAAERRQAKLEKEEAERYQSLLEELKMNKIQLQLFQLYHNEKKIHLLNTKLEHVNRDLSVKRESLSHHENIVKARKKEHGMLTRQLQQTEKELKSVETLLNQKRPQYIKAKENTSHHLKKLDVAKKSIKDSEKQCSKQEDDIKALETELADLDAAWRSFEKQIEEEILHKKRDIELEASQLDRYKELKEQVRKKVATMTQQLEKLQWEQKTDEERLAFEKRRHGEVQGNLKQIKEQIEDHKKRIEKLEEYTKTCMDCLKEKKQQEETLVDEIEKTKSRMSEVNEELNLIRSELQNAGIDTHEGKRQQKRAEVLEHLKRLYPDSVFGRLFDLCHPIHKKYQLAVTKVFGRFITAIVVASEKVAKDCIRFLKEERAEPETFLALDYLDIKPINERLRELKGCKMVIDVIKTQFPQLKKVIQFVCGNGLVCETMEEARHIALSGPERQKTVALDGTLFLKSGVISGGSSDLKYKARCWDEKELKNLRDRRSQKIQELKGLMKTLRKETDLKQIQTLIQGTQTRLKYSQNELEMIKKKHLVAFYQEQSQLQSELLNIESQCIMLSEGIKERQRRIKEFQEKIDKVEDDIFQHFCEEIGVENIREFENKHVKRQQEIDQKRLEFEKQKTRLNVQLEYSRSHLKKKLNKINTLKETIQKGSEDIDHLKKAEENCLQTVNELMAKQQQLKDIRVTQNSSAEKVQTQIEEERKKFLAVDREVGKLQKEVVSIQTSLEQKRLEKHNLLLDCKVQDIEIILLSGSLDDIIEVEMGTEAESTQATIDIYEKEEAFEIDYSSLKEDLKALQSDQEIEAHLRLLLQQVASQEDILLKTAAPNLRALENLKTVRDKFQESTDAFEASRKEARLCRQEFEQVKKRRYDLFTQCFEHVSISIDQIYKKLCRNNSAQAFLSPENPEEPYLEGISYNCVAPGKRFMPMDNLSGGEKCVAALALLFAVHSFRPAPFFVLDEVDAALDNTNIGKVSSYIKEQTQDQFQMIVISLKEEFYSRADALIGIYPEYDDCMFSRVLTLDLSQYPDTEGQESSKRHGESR
UniProt Q15506, sequence (Q15506 whole entry, looked up): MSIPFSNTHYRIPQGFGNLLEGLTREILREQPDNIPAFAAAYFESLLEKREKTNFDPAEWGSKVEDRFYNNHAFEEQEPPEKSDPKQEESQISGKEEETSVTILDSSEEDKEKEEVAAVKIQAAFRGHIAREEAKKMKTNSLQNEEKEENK
UniProt P49675, sequence (P49675 whole entry, looked up): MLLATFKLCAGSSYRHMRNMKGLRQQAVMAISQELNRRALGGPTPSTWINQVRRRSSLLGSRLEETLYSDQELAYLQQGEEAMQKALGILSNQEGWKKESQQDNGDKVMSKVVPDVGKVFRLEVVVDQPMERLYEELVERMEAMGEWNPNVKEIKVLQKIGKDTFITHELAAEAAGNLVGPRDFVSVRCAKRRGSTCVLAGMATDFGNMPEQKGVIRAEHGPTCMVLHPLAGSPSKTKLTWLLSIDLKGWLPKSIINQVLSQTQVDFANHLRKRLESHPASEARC

| Target | log2 fold change (alvocidib) | log2 fold change (Tubastatin A) | log2 fold change [1] | log2 fold change (defactinib) | log2 fold change (encorafenib) | log2 fold change [2] | log2 fold change (alisertib) | log2 fold change [3] | log2 fold change (gefitinib) | log2 fold change [4] |
| --- | --- | --- | --- | --- | --- | --- | --- | --- | --- | --- |
| SSX5 isoform 2 (UniProt O60225) | -0.096 | -0.015 | 0.038 | -0.026 | -0.082 | -0.271 | -0.172 | -0.002 | 0.005 | – |
| SRGN (UniProt P10124) | -0.509 (active) | 0.027 | 0.048 | 0.175 | 0.014 | -0.055 | – | 0.026 | – | 0.065 |
| STK39 (UniProt Q9UEW8) | 0.011 | -0.128 | -0.015 | 0 | -0.021 | 0.164 | -0.055 | 0.02 | 0.028 | -0.026 |
| SUZ12 (UniProt Q15022) | -0.004 | -0.012 | 0.009 | 0.049 | 0 | 0.101 | -0.057 | -0.062 | 0.062 | 0.027 |
| SLC30A6 isoform 2 (UniProt Q6NXT4) | 0.023 | 0.126 | 0.016 | 0.011 | 0.003 | -0.322 (active) | 0.003 | -0.18 | -0.005 | – |
| SMC3 (UniProt Q9UQE7) | -0.009 | 0.006 | 0.003 | 0.002 | -0.007 | 0.002 | 0.005 | -0.013 | -0.005 | -0.036 |
| SLC25A38 (UniProt Q96DW6) | -0.062 | 0.014 | -0.049 | 0.074 | -0.038 | 0.321 | 0.044 | 0.097 | 0.094 | 0.06 |
| SSBP3 (UniProt Q9BWW4) | 0.028 | 0.074 | 0 | 0.072 | 0.032 | 0.02 | 0.018 | -0.016 | -0.054 | 0.008 |
| SPPL2A (UniProt Q8TCT8) | 0.013 | 0.107 | 0.103 | -0.054 | 0.124 | -0.063 | – | 0.099 | – | – |
| STAR (UniProt P49675) | -0.024 | 0.448 (active) | 0.073 | 0.034 | -0.052 | 0.063 | 0.133 | – | -0.056 | 0.005 |
| SLC25A17 (UniProt O43808) | -0.216 | 0.094 | 0.007 | -0.036 | 0.004 | -0.009 | 0.019 | -0.011 | 0.026 | 0.006 |
| TAF11 (UniProt Q15544) | -0.015 | 0.014 | – | -0.151 | -0.155 | 0.398 (active) | -0.053 | 0.048 | 0.064 | 0.137 |
| SLC22A18 (UniProt Q96BI1) | -0.035 | – | 0.052 | -0.076 | 0.009 | -0.013 | – | -0.077 | – | – |
| SNIP1 (UniProt Q8TAD8) | – | – | – | – | – | – | -0.024 | – | -0.015 | – |
| SMPD2 (UniProt O60906) | -0.043 | 0.088 | -0.787 | – | 0.09 | -0.22 | – | -0.074 | – | -0.034 |
| STAU1 isoform 3 (UniProt O95793) | -0.06 | – | -0.044 | – | – | – | -0.068 | – | 0.03 | – |
| SIX5 (UniProt Q8N196) | 0.159 | 0.117 | 0.015 | – | – | – | 0.023 | 0.008 | 0.13 | 0.043 |
| SMC1B isoform 3 (UniProt Q8NDV3) | – | 0.038 | 0 | 0.147 | 0.039 | -0.03 | 0.027 | -0.03 | 0.044 | 0.028 |
| STK26 isoform 3 (UniProt Q9P289) | – | – | – | – | 0.034 | 0.001 | – | – | – | 0.058 |
| SIN3B (UniProt O75182) | -0.463 | – | – | 0.185 | 0.12 | 0.272 | -0.064 | – | 0.793 | – |
| SMIM1 (UniProt B2RUZ4) | -0.031 | 0.123 | 0.097 | – | 0.226 | -0.07 | -0.149 | 0.022 | -0.279 | – |
| SRC isoform 2 (UniProt P12931) | -0.035 | 0.133 | 0.118 | – | -0.171 | 0.399 | – | 0 | – | -0.031 |

| Target | log2 fold change (alvocidib) | log2 fold change (Tubastatin A) | log2 fold change [1] | log2 fold change (defactinib) | log2 fold change (encorafenib) | log2 fold change [2] | log2 fold change (alisertib) | log2 fold change [3] | log2 fold change (gefitinib) | log2 fold change [4] |
| --- | --- | --- | --- | --- | --- | --- | --- | --- | --- | --- |
| STMN3 (UniProt Q9NZ72) | – | 0.009 | 0.014 | 0.023 | -0.015 | -0.021 | -0.082 | -0.012 | -0.041 | 0.029 |
| SHB (UniProt Q15464) | -0.139 | -0.108 | 0.169 | – | – | – | – | 0.034 | – | 0.067 |
| SZT2 (UniProt Q5T011) | -0.169 | 0.012 | -0.002 | – | -0.011 | -0.105 | -0.193 | -0.031 | 0.094 | 0.109 |
| SURF2 (UniProt Q15527) | -0.02 | -0.276 | – | 0.016 | -0.001 | -0.319 (active) | -0.005 | 0.011 | -0.041 | 0.013 |
| SNAPC2 (UniProt Q13487) | -0.034 | -0.117 | -0.005 | – | – | – | 0.014 | – | -0.044 | -0.175 |
| STK17B (UniProt O94768) | – | -0.466 | 0.082 | – | – | – | 0.066 | – | 0.094 | 0.642 |
| STK17A (UniProt Q9UEE5) | 0.182 | – | – | – | – | – | -0.291 | – | -0.141 | – |
| STK38L (UniProt Q9Y2H1) | – | -0.063 | 0.647 (active) | – | -0.036 | 0.193 | 0.06 | – | -0.049 | 0.06 |
| SLCO4A1 (UniProt Q96BD0) | -0.129 | – | – | – | – | – | -0.041 | – | -0.001 | – |
| SLC12A6 isoform 2 (UniProt Q9UHW9) | – | -0.013 | -0.149 | – | 0.031 | 0.075 | – | -0.106 | – | -0.008 |
| SNRPD2 (UniProt K7EJB5) | – | -0.001 | -0.057 | -0.074 | -0.069 | 0.047 | 0.103 | 0.025 | 0.107 | 0.054 |
| SMYD3 (UniProt Q9H7B4) | – | -0.122 | -0.018 | 0.036 | 0.022 | 0.071 | -0.044 | 0 | 0.034 | 0.028 |
| SPAG1 (UniProt Q07617) | – | 0.071 | – | -0.014 | – | – | – | -0.03 | – | – |
| TAOK2 (UniProt Q9UL54) | -0.053 | 0.046 | – | -0.001 | -0.033 | 0.055 | 0.02 | 0.02 | -0.009 | -0.015 |
| SMARCA4 isoform 4 (UniProt P51532) | 0.078 | 0.106 | -0.008 | – | -0.315 | 0.04 | -0.046 | -0.038 | -0.116 | 0.024 |
| TARDBP (UniProt K7EN94) | – | – | – | -0.197 | 0.224 | 0.04 | – | – | – | – |
| SLC39A13 (UniProt Q96H72) | – | -0.125 | -0.058 | – | – | – | – | – | – | – |
| SPA17 (UniProt Q15506) | -0.208 | 0.021 | – | 0.056 | -0.007 | -0.032 | – | -0.038 | – | 0.038 |
| TAOK2 isoform 2 (UniProt Q9UL54) | – | – | – | – | – | – | -0.046 | – | -0.202 | – |
| TAF1B (UniProt Q53T94) | 0.175 | -0.083 | – | -0.024 | 0.073 | -0.13 | -0.177 | -0.047 | 0.016 | 0.614 |
| STK3 isoform 2 (UniProt Q13188) | – | -0.075 | – | 0.205 | -0.046 | -0.068 | – | 0.269 | 0.002 | 0.015 |
| SLC41A1 (UniProt Q8IVJ1) | -0.213 | 0.055 | 0.043 | – | 0.071 | -0.031 | 0.024 | 0.014 | 0.153 | – |
